Eight molecules from PubChem BioAssay (NCI) can be followed below.

This is part of a sample that, as a whole, favours compounds with a hit. Of some 83,000 tested, about 20% had one in any assay.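 Single-dose data. Exposure time 48 hours. Values below 10 considered active.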 A number with no mark means an inactive call. Activity calls are given as the source filed them.

Common to all, as to assay: NCI-60 one-dose screen, 48 h (100 = growth as untreated, 0 = no growth, -100 = all killed)
What all share (conditions): 10 µM

In experiment [1] the test system is DU-145 prostate.
The test system of experiment [2] is K-562 leukemia.
For experiment [3], the system named is MALME-3M melanoma.
For experiment [4], the system named is MDA-MB-231 breast.
Experiment [5] concerns RXF 393 renal.
The subject of experiment [6] is SF-268 CNS.
Experiment [7] concerns SF-295 CNS.
In experiment [8] the test system is SF-539 CNS.
Experiment [9] has as its system UACC-257 melanoma.
Experiment [10] deals with M14 melanoma.
Experiment [11] deals with HCT-15 colon.
Experiment [12] deals with HT29 colon.
Experiment [13] concerns SNB-75 CNS.
The test system of experiment [14] is SNB-19 CNS.
Experiment [15] relates to U251 CNS.
Experiment [16] deals with PC-3 prostate.
Experiment [17] has as its system SK-MEL-5 melanoma.
Experiment [18] relates to UACC-62 melanoma.
The test system of experiment [19] is LOX IMVI melanoma.
The subject of experiment [20] is SK-MEL-28 melanoma.

On to `Cc1[nH]c2ccccc2c1/C=N/Nc1ncnc2sc3c(c12)CCN(CC(=O)OC(C)(C)C)C3`, for which the growth in experiment [1] is 80.5%; in [2] it was 22.3%; in [3] it was 120%; in experiment [4], 84.5%; in experiment [5], -0.516% (active); in experiment [6], 93.8%. The growth in experiment [7] was 88.8%; in [8], 62.7%; in experiment [9], 63.6%; in experiment [10], 73.1%; in experiment [11], 30.1%; in experiment [12], 41.8%. For the same molecule, the growth was 63.4% in experiment [13]; 93.3% in experiment [14]; 78.2% in experiment [15]; 69.2% in [16]; 60.8% in experiment [17]; 81.9% in experiment [18]. The growth in experiment [19] is 83.6%; in experiment [20], 80.7%.
Consider `Clc1nc2ccc(Br)cc2cc1-c1nc2ccccc2[nH]1`, for which the growth in [1] is 99.4%; in experiment [2], 86.1%; in experiment [3], 97.2%; in [4], 64.6%; in experiment [5] it was 10.6%; in [6], 59.3%. Further, the growth in experiment [7] is 86.7%; in experiment [8] it was 107%; in [9], 102%; in experiment [10] it was 105%; in experiment [11], 92.3%; in experiment [12] it was 106%. In addition, the growth in experiment [13] was 42.4%; in experiment [14] it was 91%; in experiment [15], 81%; in experiment [16], 39.6%; in [17], 84.7%; in experiment [18], 90.9%. Besides, the figures for the growth in experiment [19] and in [20] were 69.5% and 105%, respectively.
For `OCC1OC(n2ccc3c(NO)ncnc32)C(O)C1O` (stereo not given), the growth in experiment [1] is -16.6% (active); in experiment [2], -11.4% (active); in experiment [3], -69.2% (active); in experiment [4], -20% (active); in experiment [5], -32.7% (active); in [6] it was -14.3% (active). The growth is -15.4% (active) in [7]; -44% (active) in experiment [8]; -57.3% (active) in experiment [9]; -89.7% (active) in experiment [10]; -37.6% (active) in experiment [11]; -1.97% (active) in experiment [12]. Besides, the growth was -24.2% (active) in experiment [13]; -0.974% (active) in experiment [14]; 0.0054% (active) in [15]; -7.72% (active) in [16]; -90.8% (active) in experiment [17]; -88.8% (active) in experiment [18]. For the same molecule, the growth in experiment [19] is -45.3% (active); in [20], -47.5% (active).
With `O=C(CCC(C(=O)c1ccccc1)c1ccccc1)c1ccccc1` (stereo not given), the growth in experiment [1] was 86.4%; in experiment [2], 18.7%; in experiment [3], 43.4%; in experiment [4], 77.9%; in experiment [5] it was 78%; in experiment [6] it was 85%. For the same molecule, the growth in experiment [7] was 36.9%; in experiment [8] it was 99.9%; in experiment [9], 90.5%; in experiment [10], 52.2%; in [11], 45.8%; in experiment [12] it was 34.1%. Besides, the growth in experiment [13] is 79.9%; in [14], 89.8%; in experiment [15], 90.4%; in [16], 55.5%; in experiment [17], 82.5%; in experiment [18] it was 63%. Moreover, the growth is 91.9% in experiment [19] and 80.5% in experiment [20].
As for `CCNCC(=O)Nc1ccc(C(=O)OCC)cc1`, the growth was 104% in experiment [1]; 96.6% in experiment [2]; 110% in experiment [3]; 119% in experiment [4]; 124% in [5]; 93.6% in [6]. The growth in experiment [7] was 102%; in experiment [8], 100%; in experiment [9] it was 96.7%; in experiment [10] it was 102%; in experiment [11] it was 104%; in experiment [12], 90.7%. Also, the growth was 86.6% in experiment [13]; 109% in experiment [14]; 97.7% in experiment [15]; 98.3% in experiment [16]; 108% in experiment [17]; 99.2% in [18]. In addition, the growth in experiment [19] is 95%; in [20], 103%.
As for `N#Cc1ccc(C(=O)CSc2nccc(Nc3ccc(C(=O)O)cc3)n2)cc1`, the growth in experiment [1] is 110%; in [2], 106%; in experiment [3], 106%; in experiment [4], 107%; in experiment [5] it was 97.4%; in experiment [6], 102%. Besides, the growth in experiment [7] was 97.4%; in [8], 97.9%; in experiment [9] it was 110%; in experiment [10], 110%; in experiment [11] it was 106%; in experiment [12], 104%. Moreover, the growth in experiment [13] is 106%; in experiment [14], 99%; in experiment [15], 106%; in experiment [16], 99.5%; in [17] it was 99.1%; in [18], 103%. In addition, the results for the growth in experiment [19] and in experiment [20] were 101% and 110%, respectively.
Regarding `Clc1ccc(/C=C2\CCCC3C2=Nc2ccccc2NC3c2ccc(Cl)cc2)cc1` (stereo not given), the growth in [1] was 89.2%; in experiment [2], 47.2%; in [3], 89.7%; in [4], 97.6%; in experiment [5] it was 65.3%; in experiment [6], 80%. For the same molecule, the growth was 83.3% in experiment [7]; 92.3% in experiment [8]; 79.9% in [9]; 29.1% in [10]; 63.7% in experiment [11]; 16% in experiment [12]. Besides, the growth in experiment [13] was 88.2%; in [14] it was 92%; in [15], 20.8%; in [16], 77.3%; in [17], 88.7%; in experiment [18], 74.2%. Further, the growth in [19] was -27.5% (active); in experiment [20], 101%.
In the case of `O=C(Nc1ccc2c(O)cc(S(=O)(=O)O)cc2c1)c1ccc([N+](=O)[O-])cc1`, the growth in experiment [1] was 99.7%; in [2], 99%; in experiment [3], 99.8%; in experiment [4] it was 105%; in [5] it was 105%; in experiment [6] it was 93.9%. The growth in experiment [7] was 98.2%; in experiment [8] it was 97%; in [9], 74.6%; in [10], 94.6%; in experiment [11] it was 99.3%; in [12], 95.3%. In addition, the growth was 99.6% in [13]; 95.8% in experiment [14]; 84% in experiment [15]; 83.1% in experiment [16]; 94.8% in experiment [17]; 101% in experiment [18]. Moreover, the results for the growth in [19] and in [20] were 95.1% and 102%, respectively.
